Source: PubChem BioAssay AID1159580 (chemical genetic matrix, 2015)
Values joined by “and” are separate entries in the source; they are usually repeats but may differ in a detail not shown here. Equal values may be shown once. The whole screen tested about 5,500 compounds, of which about 2,000 (36%) were called active. Roughly 18% stayed inconclusive and do not appear here. The list shows a part of the results. Values without a mark were called inactive. Rule as the data show it: active = normalized growth mostly below about 0.91 (no sharp cut-off); inconclusive = no clear call, values can overlap the other calls; inactive = mostly above about 0.92.

Experiment: chemical genetic growth profiling, strain panel (AID 1159580);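 also: tested at 20 µM; growth read once vehicle control cultures reached saturation at 30 °C; 1 = growth at the plate median or of vehicle wells; lower values mean less growth of the strain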
Settings: S. cerevisiae deletion strains, growth OD

O=C(Nc1ccc([N+](=O)[O-])cc1Cl)c1cc(Cl)ccc1O
normalized growth (locus YAL021C, strain ccr4, stronger effect = lower value): 0.798 (active)
normalized growth (locus YAL026C, strain drs2, stronger effect = lower value): 0.931
normalized growth (locus YAL030W, strain snc1, stronger effect = lower value): 0.937
normalized growth (locus YAL040C, strain CLN3, stronger effect = lower value): 0.969
normalized growth (locus YBL061C, strain skt5, stronger effect = lower value): 0.818 (active)
normalized growth (locus YBR009C, strain hhf1, stronger effect = lower value): 0.896 (active)
normalized growth (locus YBR021W, strain FUR4, stronger effect = lower value): 0.898
normalized growth (locus YBR023C, strain chs3, stronger effect = lower value): 0.757 (active)
normalized growth (locus YBR171W, strain sec66, stronger effect = lower value): 1.01
normalized growth (locus YBR229C, strain ROT2, stronger effect = lower value): 0.991
normalized growth (locus YBR231C, strain swc5, stronger effect = lower value): 0.69 (active)
normalized growth (locus YBR279W, strain paf1, stronger effect = lower value): 0.748 (active)
normalized growth (locus YCL011C, strain gbp2, stronger effect = lower value): 0.944
normalized growth (locus YCL016C, strain dcc1, stronger effect = lower value): 0.458 (active)
normalized growth (locus YCL029C, strain bik1, stronger effect = lower value): 1.15 [resistant] (active)
normalized growth (locus YCL061C, strain MRC1 (second series), stronger effect = lower value): 0.999
normalized growth (locus YCL069W, strain vba3, stronger effect = lower value): 0.959
normalized growth (locus YCR088W, strain abp1, stronger effect = lower value): 0.97
normalized growth (locus YDL005C, strain med2, stronger effect = lower value): 1.09 [resistant] (active)
normalized growth (locus YDL035C, strain GPR1, stronger effect = lower value): 0.856 (active)
normalized growth (locus YDL040C, strain nat1, stronger effect = lower value): 0.681 (active)
normalized growth (locus YDL074C, strain BRE1, stronger effect = lower value): 0.895
normalized growth (locus YDL101C, strain DUN1, stronger effect = lower value): 0.983
normalized growth (locus YDL185W, strain tfp1, stronger effect = lower value): 1.01
normalized growth (locus YDL192W, strain arf1, stronger effect = lower value): 1.01
normalized growth (locus YDR001C, strain nth1, stronger effect = lower value): 0.989
normalized growth (locus YDR069C, strain doa4, stronger effect = lower value): 1.03
normalized growth (locus YDR101C, strain arx1, stronger effect = lower value): 1.22 [resistant] (active)
normalized growth (locus YDR137W, strain rgp1, stronger effect = lower value): 0.18 (active)
normalized growth (locus YDR150W, strain NUM1, stronger effect = lower value): 0.878 (active)
normalized growth (locus YDR159W, strain sac3, stronger effect = lower value): 0.785 (active)
normalized growth (locus YDR162C, strain NBP2, stronger effect = lower value): 0.832 (active)
normalized growth (locus YDR195W, strain ref2): 1.24 [resistant] (active)
normalized growth (locus YDR297W, strain sur2, stronger effect = lower value): 0.938
normalized growth (locus YDR318W, strain mcm21, stronger effect = lower value): 1.03
normalized growth (locus YDR334W, strain swr1, stronger effect = lower value): 0.981
normalized growth (locus YDR335W, strain msn5, stronger effect = lower value): 0.997
normalized growth (locus YDR363W, strain ESC2, stronger effect = lower value): 0.95
normalized growth (locus YDR388W, stronger effect = lower value): 0.989
normalized growth (locus YDR392W, strain spt3, stronger effect = lower value): 0.828
normalized growth (locus YDR502C, strain sam2, stronger effect = lower value): 1.02
normalized growth (locus YEL003W, strain gim4, stronger effect = lower value): 1.07
normalized growth (locus YEL037C, strain rad23, stronger effect = lower value): 1.01
normalized growth (locus YEL061C, strain CIN8 (second series), stronger effect = lower value): 1
normalized growth (locus YEL061C, strain CIN8, stronger effect = lower value): 0.965
normalized growth (locus YER002W, strain NOP16, stronger effect = lower value): 0.884 (active)
normalized growth (locus YER015W, strain faa2, stronger effect = lower value): 0.901 (active)
normalized growth (locus YER016W, strain bim1, stronger effect = lower value): 0.772 (active)
normalized growth (locus YER110C, stronger effect = lower value): 0.934
normalized growth (locus YER111C, strain swi4, stronger effect = lower value): 1.16 [resistant] (active)
normalized growth (locus YER155C, strain BEM2 (second series), stronger effect = lower value): 0.985
normalized growth (locus YER155C, strain BEM2, stronger effect = lower value): 0.99
normalized growth (locus YER167W, strain BCK2, stronger effect = lower value): 0.929
normalized growth (locus YFR010W, strain ubp6, stronger effect = lower value): 0.959
normalized growth (locus YGL078C, strain dbp3, stronger effect = lower value): 1.01
normalized growth (locus YGL086W, strain mad1, stronger effect = lower value): 0.954
normalized growth (locus YGL167C, strain pmr1, stronger effect = lower value): 0.606 (active)
normalized growth (locus YGL173C, strain kem1, stronger effect = lower value): 0.994
normalized growth (locus YGL227W, strain vid30, stronger effect = lower value): 0.997
normalized growth (locus YGL240W, strain doc1, stronger effect = lower value): 0.6 (active)
normalized growth (locus YGL248W, strain PDE1, stronger effect = lower value): 0.932
normalized growth (locus YGL253W, strain hxk2, stronger effect = lower value): 0.933
normalized growth (locus YGR078C, strain PAC10, stronger effect = lower value): 0.948
normalized growth (locus YGR135W, strain pre9, stronger effect = lower value): 1.03
normalized growth (locus YGR252W, strain gcn5, stronger effect = lower value): 1.01
normalized growth (locus YHR013C, strain ard1, stronger effect = lower value): 0.627 (active)
normalized growth (locus YHR027C, strain rpn1, stronger effect = lower value): 0.944
normalized growth (locus YHR030C, strain SLT2, stronger effect = lower value): 0.922 and 0.995
normalized growth (locus YHR079C, strain IRE1 (second series), stronger effect = lower value): 1.14 [resistant] (active)
normalized growth (locus YHR079C, strain IRE1, stronger effect = lower value): 0.981
normalized growth (locus YHR094C, strain hxt1, stronger effect = lower value): 1.05
normalized growth (locus YHR129C, strain ARP1, stronger effect = lower value): 0.944
normalized growth (locus YHR142W, strain chs7, stronger effect = lower value): 0.967
normalized growth (locus YHR200W, strain rpn10, stronger effect = lower value): 1
normalized growth (locus YIL066C, strain RNR3, stronger effect = lower value): 0.9
normalized growth (locus YIL073C, strain SPO22, stronger effect = lower value): 1.59 [resistant] (active)
normalized growth (locus YIL125W, strain kgd1, stronger effect = lower value): 1
normalized growth (locus YIR030C, strain dcg1, stronger effect = lower value): 1.14 [resistant] (active)
normalized growth (locus YJL092W, strain hpr5, stronger effect = lower value): 0.965
normalized growth (locus YJL095W, strain BCK1 (second series), stronger effect = lower value): 0.91 (active)
normalized growth (locus YJL095W, strain BCK1, stronger effect = lower value): 0.91 and 1
normalized growth (locus YJL115W, strain asf1, stronger effect = lower value): 1.05
normalized growth (locus YJL129C, strain trk1, stronger effect = lower value): 1.13
normalized growth (locus YJL134W, strain LCB3, stronger effect = lower value): 0.978
normalized growth (locus YJL154C, strain vps35, stronger effect = lower value): 0.979
normalized growth (locus YJL164C, strain tpk1, stronger effect = lower value): 0.952
normalized growth (locus YJL166W, strain qcr8, stronger effect = lower value): 0.758 (active)
normalized growth (locus YJL168C, strain set2, stronger effect = lower value): 0.996
normalized growth (locus YJL187C, strain SWE1 (second series), stronger effect = lower value): 0.903
normalized growth (locus YJR043C, strain POL32, stronger effect = lower value): 0.929
normalized growth (locus YJR066W, strain TOR1, stronger effect = lower value): 0.904
